± gives the standard deviation of the averaged measurements. In all, about 25,000 sequences were measured (“ln(normalized median fluorescence intensity)”: median about 8.9, highest 2% from about 10 on). Only a selection was taken, and the highest values are over-represented in it overall.
test system: PfAP2-LT AP2 domain (GST-tagged); test: gcPBM binding intensity (ln(normalized median fluorescence intensity)); higher = stronger DNA binding
Outline: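 Binding of GST-tagged P. falciparum DNA-binding domains, expressed in E. coli and used at about 25 μg on average, was carried out for 1 h in 1× PBS containing 1% milk, 0.2 mg/ml BSA, 0.5% salmon testes DNA and 0.03% Triton X-100. The target was an Agilent 4 × 180k array of primer-extended double-stranded 36-bp intergenic genomic probes plus negative controls, read with Alexa488 anti-GST antibody at 488 nm. Binding intensity is the highest Masliner-normalised natural-log median intensity across replicate spots of either probe orientation.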

Sequence	gcPBM binding intensity (ln)
TTAAAAAAAAAACACACACACATACACATATATATA [CACACA_site3299]	9.91 ± 0.2
TATACTCAGAAACACACACACACACCCAAAAAAAAA [CACACA_site4434]	10.1 ± 0.35
CGCGCACCCAGACACACACACACACCGATATATATA [CACACA_site8687]	10.1 ± 0.48
TAATAAATAAATGACACACACACACGCAAAAAAAAA [CACACA_site7275]	9.94 ± 0.19
AAAAAATATATATTAACACACACACTAATAAAAAAA [CACACA_site8366]	9.56 ± 0.17
AACAAAAAAACAAACACACACACACGCATATTTATA [CACACA_site7680]	10.2 ± 0.29
AAAAAAAAAAAAAATATATATATATATATATATATA [CACACA_negctrl_site540]	10.1 ± 0.25
CCTCCCATTTTTACACGTACACATTTAAAATAGACT [XGTACX_site5640]	8.95 ± 0.21
TTGAAGGTGGCAATGTGTACATAGAATAACCAGTGC [XGTACX_site4738]	9.15 ± 0.54
ATATACATATTCTTGTGTACATAAAAATTTATATAT [XGTACX_site8726]	8.74 ± 0.35
TTATATATGTATTAATGTACATAGTTGAGAAAGGTA [XGTACX_site1511]	8.78 ± 0.34
TTTTTTTTTTTTTGATGTACTTATTTAATAAGATAT [XGTACX_site376]	8.38 ± 0.47
AAAATAAAATAAAACACAAAAAAATAAAACAAAATA [CACACA_negctrl_site16]	8.87 ± 0.49
CATAAATACATACATACACACATATTTATATTTATA [CACACA_site7071]	9.16 ± 0.4
GAATAATCCAAACACACACACACACCCGAATAAATA [CACACA_site482]	10.3 ± 0.45
AAAAAAAACAAACACACACACAAATATTTATATATT [CACACA_site436]	9.63 ± 0.22
AATAAAAAGGAACACACACACACACGGATATAAATA [CACACA_site7658]	10.3 ± 0.37
AGCTCGGAAAAATTAGCATGCAAAAAAAAAAAAAAA [TGCATGCA_site658]	8.59 ± 0.58
AATGGGTAAACATACACACACACATCTATATTTATA [CACACA_site7025]	9.78 ± 0.4

Sequence	gcPBM binding intensity (ln)
TATATATATATATAAACACACATAAATATAAATATA [CACACA_site1121]	9.01 ± 0.32
AGTATTATATATATATGTACATAATATACATATATA [XGTACX_site8514]	8.73 ± 0.36
TTCCCATGTAATATTAAACACACACCCATATAACAC [CACACA_site7905]	9.505 ± 0.078
GTTCATCACATATACACATGCATATTCTAATATGTA [TGCATGCA_site809]	8.95 ± 0.41
ATTCATTCATATGTTACACACACACCCACCCATAAA [CACACA_site9066]	9.71 ± 0.23
TCTCCTTGTTCCTTTTTTTTAAAAAAAAACATTAAA [CACACA_negctrl_site679]	8.47 ± 0.52
TTTGTTGACGGACACACACACATACAGATATATATA [CACACA_site5292]	9.4 ± 0.27
TAATATATATTATTATGTACATATATTGATTCCTTG [XGTACX_site6830]	8.85 ± 0.47
CACAAATATACAAATACACACAAATATACAAATACA [CACACA_site2385]	9.42 ± 0.44
CATACACGCGGACACACACACACACGCATATATAAC [CACACA_site6427]	10.1 ± 0.23
TAAATAAAAAGACACACACACATATTTATATTTATA [CACACA_site7135]	9.7 ± 0.19
TATAAAGGTGAAATTTGTACATAGTCATTTTTTAAT [XGTACX_site4811]	8.52 ± 0.42
CACATACACATACACATACACACGCATAGAAACATA [CACACA_site2136]	9.71 ± 0.28
TACCATATTTCTTCAAGTACGCATTATGTTAAAAAG [XGTACX_site345]	8.51 ± 0.38
ATATTATTTTAAAGTACACACATATATTAATATATA [CACACA_site2315]	8.76 ± 0.38
TATTTATTTATAAACACACAAATATTTTTATTTATA [CACACA_site6889]	8.49 ± 0.32
TGAGGTAACTAAATATGTACGTAACGAAGATACATA [XGTACX_site8231]	8.96 ± 0.5
AACAGACATAGAAACACACATACATACATACATACA [CACACA_site2479]	9.53 ± 0.65
CATACATACAGACACACACACATATAAATACATACA [CACACA_site6533]	9.88 ± 0.35

Sequence	gcPBM binding intensity (ln)
AGTAGTCTGGAGAAATGTACACAGTATCTGGTAGCT [XGTACX_site4871]	8.86 ± 0.44
TCTATACCTATTCTTACACACATATGTATTTATATA [CACACA_site4475]	9.28 ± 0.46
ATAATATATTTATGTTGTACAAGGAAAATTTTGAAA [XGTACX_site3472]	8.76 ± 0.42
ATTTTTTTGGAATTCACACACAAAAAAAAAAATAAA [CACACA_site2081]	8.79 ± 0.47
TGAATAAATCAAAGCACACATACACCCACATATATA [CACACA_site286]	9.47 ± 0.24
CAAACAAATTGTGAAACACACATATATATATATATA [CACACA_site2001]	9.81 ± 0.057
AAAAAATAAAACATATATAATATATAATATATATAT [GTGCAC_negctrl_site447]	8.69 ± 0.4
AAATTGAATTAGTTAACACACAACTTTTATTTCATA [CACACA_site2840]	8.74 ± 0.4
CATCACCTTTTTAAATGTACGCATAATACCAAAAAA [XGTACX_site1587]	8.6 ± 0.48
TATATATAATTATAAGAACACACATATATATATATA [CACACA_site8786]	9.46 ± 0.36
TATAAGCAAAAACACACACACATATATATATATATA [CACACA_site3804]	10.2 ± 0.23
TAATAATCCACAAGCACACACACACCCATATATATA [CACACA_site1267]	9.96 ± 0.13
ATTGTTTTGTAATATGAAAAAATTGTGTAATGTGTC [CACACA_negctrl_site1510]	8.72 ± 0.4
TAACACATAAATAAATATATACATATATATAAAATA [CACACA_negctrl_site375]	8.81 ± 0.46
AAATTATAATATAATACACACATAAAAAAAAAAAAA [CACACA_site7]	8.93 ± 0.47
TATCTCATAGTATACACACACACACGCGCACATATA [CACACA_site6917]	10.1 ± 0.3
AAATATATTATATCATATATTAAAGCATATATTAAA [CACACA_negctrl_site1624]	8.43 ± 0.42
AAATAAATAAATTAACGTACATAATAACATTAATAT [XGTACX_site8567]	8.86 ± 0.47

From the supplement of paper PMC11417369
